The whole screen tested about 5,500 compounds, of which about 2,000 (36%) were called active. Not shown: some 18% with an inconclusive outcome. No stated cut-off is given here; in the data, active means normalized growth mostly below about 0.91 (no sharp cut-off); inconclusive means no clear call, values can overlap the other calls; inactive means mostly above about 0.92. This is one part of the list.
Assay: chemical genetic growth profiling, strain panel (AID 1159580);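 further: tested at 20 µM; growth read once vehicle control cultures reached saturation at 30 °C; 1 = growth at the plate median or of vehicle wells; lower values mean less growth of the strain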
Conditions: growth OD

Measured: normalized growth

CC(=O)O[C@@H]1CC2C(C)(C)[C@H](O)C[C@H](O)[C@]2(C)C2CC[C@@]3(C)[C@H](c4ccoc4)OC(=O)[C@H]4O[C@]43[C@@]21C (stereo not given in full)
inactive: S. cerevisiae deletion strains, locus YAL021C, strain ccr4, hits give low values 1.01 | S. cerevisiae deletion strains, locus YAL026C, strain drs2, hits give low values 0.993 | S. cerevisiae deletion strains, locus YAL030W, strain snc1, hits give low values 0.995 | S. cerevisiae deletion strains, locus YBL061C, strain skt5, hits give low values 0.988 | S. cerevisiae deletion strains, locus YBR009C, strain hhf1, hits give low values 0.974 | S. cerevisiae deletion strains, locus YBR021W, strain FUR4, hits give low values 0.959 | S. cerevisiae deletion strains, locus YBR023C, strain chs3, hits give low values 0.985 | S. cerevisiae deletion strains, locus YBR171W, strain sec66, hits give low values 0.986 | S. cerevisiae deletion strains, locus YBR229C, strain ROT2, hits give low values 0.952 | S. cerevisiae deletion strains, locus YBR231C, strain swc5, hits give low values 0.983 | S. cerevisiae deletion strains, locus YBR279W, strain paf1, hits give low values 0.988 | S. cerevisiae deletion strains, locus YCL011C, strain gbp2, hits give low values 0.984 | S. cerevisiae deletion strains, locus YCL016C, strain dcc1, hits give low values 0.996 | S. cerevisiae deletion strains, locus YCL029C, strain bik1, hits give low values 0.987 | S. cerevisiae deletion strains, locus YCL061C, strain MRC1, hits give low values 0.99 | S. cerevisiae deletion strains, locus YCL069W, strain vba3, hits give low values 0.989 | S. cerevisiae deletion strains, locus YCR088W, strain abp1, hits give low values 0.995 | S. cerevisiae deletion strains, locus YDL005C, strain med2, hits give low values 0.985 | S. cerevisiae deletion strains, locus YDL035C, strain GPR1, hits give low values 0.982 | S. cerevisiae deletion strains, locus YDL040C, strain nat1, hits give low values 0.984 | S. cerevisiae deletion strains, locus YDL074C, strain BRE1, hits give low values 0.987 | S. cerevisiae deletion strains, locus YDL101C, strain DUN1, hits give low values 1 | S. cerevisiae deletion strains, locus YDL185W, strain tfp1, hits give low values 0.981 | S. cerevisiae deletion strains, locus YDL192W, strain arf1, hits give low values 0.988 | S. cerevisiae deletion strains, locus YDR001C, strain nth1, hits give low values 0.979 | S. cerevisiae deletion strains, locus YDR069C, strain doa4, hits give low values 0.983 | S. cerevisiae deletion strains, locus YDR101C, strain arx1, hits give low values 0.957 | S. cerevisiae deletion strains, locus YDR137W, strain rgp1, hits give low values 1.03 | S. cerevisiae deletion strains, locus YDR159W, strain sac3, hits give low values 0.968 | S. cerevisiae deletion strains, locus YDR162C, strain NBP2, hits give low values 0.993 | S. cerevisiae deletion strains, locus YDR195W, strain ref2 0.935 | S. cerevisiae deletion strains, locus YDR297W, strain sur2, hits give low values 0.996 | S. cerevisiae deletion strains, locus YDR318W, strain mcm21, hits give low values 0.995 | S. cerevisiae deletion strains, locus YDR334W, strain swr1, hits give low values 0.99 | S. cerevisiae deletion strains, locus YDR335W, strain msn5, hits give low values 0.989 | S. cerevisiae deletion strains, locus YDR388W, hits give low values 0.994 | S. cerevisiae deletion strains, locus YDR392W, strain spt3, hits give low values 0.913 | S. cerevisiae deletion strains, locus YDR502C, strain sam2, hits give low values 1 | S. cerevisiae deletion strains, locus YEL003W, strain gim4, hits give low values 0.987 | S. cerevisiae deletion strains, locus YEL037C, strain rad23, hits give low values 0.987 | S. cerevisiae deletion strains, locus YEL061C, strain CIN8 (second series), hits give low values 0.977 | S. cerevisiae deletion strains, locus YER015W, strain faa2, hits give low values 0.981 | S. cerevisiae deletion strains, locus YER016W, strain bim1, hits give low values 0.99 | S. cerevisiae deletion strains, locus YER110C, hits give low values 0.978 | S. cerevisiae deletion strains, locus YER111C, strain swi4, hits give low values 0.976 | S. cerevisiae deletion strains, locus YER155C, strain BEM2 (second series), hits give low values 0.997 | S. cerevisiae deletion strains, locus YER155C, strain BEM2, hits give low values 1 | S. cerevisiae deletion strains, locus YER167W, strain BCK2, hits give low values 0.98 | S. cerevisiae deletion strains, locus YFR010W, strain ubp6, hits give low values 0.983 | S. cerevisiae deletion strains, locus YGL078C, strain dbp3, hits give low values 1 | S. cerevisiae deletion strains, locus YGL086W, strain mad1, hits give low values 0.996 | S. cerevisiae deletion strains, locus YGL167C, strain pmr1, hits give low values 0.995 | S. cerevisiae deletion strains, locus YGL173C, strain kem1, hits give low values 0.962 | S. cerevisiae deletion strains, locus YGL227W, strain vid30, hits give low values 0.986 | S. cerevisiae deletion strains, locus YGL240W, strain doc1, hits give low values 0.971 | S. cerevisiae deletion strains, locus YGL248W, strain PDE1, hits give low values 1.01 | S. cerevisiae deletion strains, locus YGL253W, strain hxk2, hits give low values 0.955 | S. cerevisiae deletion strains, locus YGR078C, strain PAC10, hits give low values 1.02 | S. cerevisiae deletion strains, locus YGR135W, strain pre9, hits give low values 1.06 | S. cerevisiae deletion strains, locus YGR252W, strain gcn5, hits give low values 1.07 | S. cerevisiae deletion strains, locus YHR013C, strain ard1, hits give low values 0.963 | S. cerevisiae deletion strains, locus YHR027C, strain rpn1, hits give low values 1 | S. cerevisiae deletion strains, locus YHR079C, strain IRE1 (second series), hits give low values 0.987 | S. cerevisiae deletion strains, locus YHR094C, strain hxt1, hits give low values 0.978 | S. cerevisiae deletion strains, locus YHR129C, strain ARP1, hits give low values 0.993 | S. cerevisiae deletion strains, locus YHR142W, strain chs7, hits give low values 0.98 | S. cerevisiae deletion strains, locus YHR200W, strain rpn10, hits give low values 0.983 | S. cerevisiae deletion strains, locus YIL066C, strain RNR3, hits give low values 0.965 | S. cerevisiae deletion strains, locus YIL073C, strain SPO22, hits give low values 0.997 | S. cerevisiae deletion strains, locus YIL125W, strain kgd1, hits give low values 0.946 | S. cerevisiae deletion strains, locus YIR030C, strain dcg1, hits give low values 0.985 | S. cerevisiae deletion strains, locus YJL092W, strain hpr5, hits give low values 0.984 | S. cerevisiae deletion strains, locus YJL095W, strain BCK1 (second series), hits give low values 1 | S. cerevisiae deletion strains, locus YJL095W, strain BCK1, hits give low values 1.05 | S. cerevisiae deletion strains, locus YJL115W, strain asf1, hits give low values 0.984 | S. cerevisiae deletion strains, locus YJL129C, strain trk1, hits give low values 0.979 | S. cerevisiae deletion strains, locus YJL134W, strain LCB3, hits give low values 0.987 | S. cerevisiae deletion strains, locus YJL154C, strain vps35, hits give low values 0.996 | S. cerevisiae deletion strains, locus YJL164C, strain tpk1, hits give low values 0.979 | S. cerevisiae deletion strains, locus YJL166W, strain qcr8, hits give low values 0.99 | S. cerevisiae deletion strains, locus YJL168C, strain set2, hits give low values 0.984 | S. cerevisiae deletion strains, locus YJL187C, strain SWE1 (second series), hits give low values 1.02 | S. cerevisiae deletion strains, locus YJL187C, strain SWE1, hits give low values 1 | S. cerevisiae deletion strains, locus YJR043C, strain POL32, hits give low values 0.963 | S. cerevisiae deletion strains, locus YKL009W, strain mrt4, hits give low values 0.988 | S. cerevisiae deletion strains, locus YKL068W, hits give low values 0.997 | S. cerevisiae deletion strains, locus YKL085W, strain MDH1 (second series), hits give low values 0.994 | S. cerevisiae deletion strains, locus YKL085W, strain MDH1, hits give low values 0.994 | S. cerevisiae deletion strains, locus YKL160W, strain elf1, hits give low values 1.02 | S. cerevisiae deletion strains, locus YKR001C, strain vps1, hits give low values 0.975 | S. cerevisiae deletion strains, locus YKR026C, strain gcn3, hits give low values 0.968 | S. cerevisiae deletion strains, locus YKR091W, strain srl3, hits give low values 0.983 | S. cerevisiae deletion strains, locus YLL001W, strain dnm1, hits give low values 0.984 | S. cerevisiae deletion strains, locus YLL026W, hits give low values 0.986 | S. cerevisiae deletion strains, locus YLL041C, strain sdh2, hits give low values 0.994 | S. cerevisiae deletion strains, locus YLR027C, strain aat2, hits give low values 0.993 | S. cerevisiae deletion strains, locus YLR039C, strain RIC1, hits give low values 1 | S. cerevisiae deletion strains, locus YLR058C, strain SHM2, hits give low values 0.982 | S. cerevisiae deletion strains, locus YLR102C, strain apc9, hits give low values 0.982 | S. cerevisiae deletion strains, locus YLR221C, strain rsa3, hits give low values 0.972 | S. cerevisiae deletion strains, locus YLR258W, strain gsy2, hits give low values 0.995 | S. cerevisiae deletion strains, locus YLR262C, strain YPT6 (second series), hits give low values 1 | S. cerevisiae deletion strains, locus YLR268W, strain sec22, hits give low values 0.976 | S. cerevisiae deletion strains, locus YLR320W, strain mms22, hits give low values 0.986 | S. cerevisiae deletion strains, locus YLR330W, strain CHS5, hits give low values 0.994 | S. cerevisiae deletion strains, locus YLR342W, strain FKS1, hits give low values 0.984 | S. cerevisiae deletion strains, locus YLR357W, strain rsc2, hits give low values 0.987 | S. cerevisiae deletion strains, locus YLR370C, strain arc18, hits give low values 0.994 | S. cerevisiae deletion strains, locus YLR371W, strain rom2, hits give low values 0.959 | S. cerevisiae deletion strains, locus YLR384C, strain iki3, hits give low values 0.994 | S. cerevisiae deletion strains, locus YLR418C, strain cdc73, hits give low values 1.03 | S. cerevisiae deletion strains, locus YML016C, strain PPZ1, hits give low values 0.968 | S. cerevisiae deletion strains, locus YML032C, strain rad52, hits give low values 0.963 | S. cerevisiae deletion strains, locus YML120C, strain ndi1, hits give low values 0.996 | S. cerevisiae deletion strains, locus YML124C, strain tub3, hits give low values 0.975 | S. cerevisiae deletion strains, locus YMR058W, strain fet3, hits give low values 0.989 | S. cerevisiae deletion strains, locus YMR078C, strain ctf18, hits give low values 0.988 | S. cerevisiae deletion strains, locus YMR125W, strain sto1, hits give low values 0.993 | S. cerevisiae deletion strains, locus YMR129W, hits give low values 1.01 | S. cerevisiae deletion strains, locus YMR205C, strain PFK2, hits give low values 0.967 | S. cerevisiae deletion strains, locus YMR223W, strain ubp8, hits give low values 1 | S. cerevisiae deletion strains, locus YMR231W, strain pep5, hits give low values 0.988 | S. cerevisiae deletion strains, locus YMR307W, strain GAS1, hits give low values 0.972 | S. cerevisiae deletion strains, locus YNL067W, strain RPL9B, hits give low values 1.02 | S. cerevisiae deletion strains, locus YNL071W, strain lat1, hits give low values 0.987 | S. cerevisiae deletion strains, locus YNL153C, strain GIM3, hits give low values 1.01 | S. cerevisiae deletion strains, locus YNL209W, strain ssb2, hits give low values 1 | S. cerevisiae deletion strains, locus YNL233W, strain BNI4, hits give low values 1.02 | S. cerevisiae deletion strains, locus YNL248C, strain rpa49, hits give low values 1.01 | S. cerevisiae deletion strains, locus YNL250W, strain rad50, hits give low values 1.02 | S. cerevisiae deletion strains, locus YNL271C, strain bni1, hits give low values 0.988 | S. cerevisiae deletion strains, locus YNL298W, strain CLA4, hits give low values 0.982 | S. cerevisiae deletion strains, locus YNL307C, strain MCK1, hits give low values 0.992 | S. cerevisiae deletion strains, locus YNL322C, strain KRE1 (second series), hits give low values 0.979 | S. cerevisiae deletion strains, locus YNL322C, strain KRE1, hits give low values 0.999 | S. cerevisiae deletion strains, locus YNR049C, strain mso1, hits give low values 0.994 | S. cerevisiae deletion strains, locus YNR052C, strain pop2, hits give low values 1.01 | S. cerevisiae deletion strains, locus YOL006C, strain TOP1, hits give low values 1.05 | S. cerevisiae deletion strains, locus YOL012C, strain htz1 0.767 | S. cerevisiae deletion strains, locus YOL147C, strain pex11, hits give low values 0.991 | S. cerevisiae deletion strains, locus YOR001W, strain rrp6, hits give low values 1.01 | S. cerevisiae deletion strains, locus YOR061W, strain CKA2, hits give low values 0.939 | S. cerevisiae deletion strains, locus YOR069W, strain VPS5, hits give low values 1 | S. cerevisiae deletion strains, locus YOR070C, strain gyp1, hits give low values 0.999 | S. cerevisiae deletion strains, locus YOR080W, strain dia2, hits give low values 0.989 | S. cerevisiae deletion strains, locus YOR083W, strain WHI5, hits give low values 1.02 | S. cerevisiae deletion strains, locus YOR106W, strain vam3, hits give low values 1 | S. cerevisiae deletion strains, locus YOR136W, strain idh2, hits give low values 0.993 | S. cerevisiae deletion strains, locus YOR144C, strain elg1, hits give low values 0.98 | S. cerevisiae deletion strains, locus YOR184W, strain ser1, hits give low values 0.967 | S. cerevisiae deletion strains, locus YOR265W, strain rbl2, hits give low values 0.999 | S. cerevisiae deletion strains, locus YOR270C, strain vph1, hits give low values 0.828 | S. cerevisiae deletion strains, locus YOR290C, strain snf2, hits give low values 0.923 | S. cerevisiae deletion strains, locus YOR316C, strain cot1, hits give low values 0.981 | S. cerevisiae deletion strains, locus YPL051W, strain arl3, hits give low values 1.03 | S. cerevisiae deletion strains, locus YPL055C, strain LGE1, hits give low values 0.957 | S. cerevisiae deletion strains, locus YPL078C, strain atp4, hits give low values 0.999 | S. cerevisiae deletion strains, locus YPL106C, strain sse1, hits give low values 1 | S. cerevisiae deletion strains, locus YPL240C, strain hsp82, hits give low values 1 | S. cerevisiae deletion strains, locus YPR119W, strain clb2, hits give low values 0.994 | S. cerevisiae deletion strains, locus YPR141C, strain kar3, hits give low values 0.982 | S. cerevisiae deletion strains, locus YPR163C, strain tif3, hits give low values 0.975 | S. cerevisiae deletion strains, locus YPR167C, strain met16, hits give low values 0.99 | S. cerevisiae deletion strains, strain wtn01, hits give low values 0.949 | S. cerevisiae strains, strain wild type, hits give low values 0.976

Source: PubChem BioAssay AID1159580 (chemical genetic matrix, 2015)
